Results on 50 compounds are retold here after PubChem BioAssay AID894 (National Center for Advancing Translational Sciences (NCATS), 2007).

Among all 150,000 compounds or so, about 6,500 (4.3%) were called active. Inconclusive results (about 12%) are left out. Calls follow the shape of the dose curve; as a rule, active = well fitted inhibition curve with a large enough effect (not every such curve was filed as active); inconclusive = small, poorly fitted or top-dose-only effect, or another doubt; inactive = no such curve, though single readings can be large or run the other way. For the sample, actives were picked, then their nearest neighbours and some compounds at random.
% is scaled to controls: 0 for no effect and ±100 for the full control effect; potency is read from the fitted curve at half-maximal effect.

Sequence of 15-hydroxyprostaglandin dehydrogenase [NAD(+)] (Homo sapiens) (P15428 whole entry, looked up): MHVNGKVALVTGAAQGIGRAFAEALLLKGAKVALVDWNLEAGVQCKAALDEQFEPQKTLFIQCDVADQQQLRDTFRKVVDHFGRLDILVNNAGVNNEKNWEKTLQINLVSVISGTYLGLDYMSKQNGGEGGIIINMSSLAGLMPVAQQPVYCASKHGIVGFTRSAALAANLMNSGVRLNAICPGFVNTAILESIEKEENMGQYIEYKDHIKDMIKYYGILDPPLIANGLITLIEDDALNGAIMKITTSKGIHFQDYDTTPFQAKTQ

The test deals with 15-hydroxyprostaglandin dehydrogenase [NAD(+)] (Homo sapiens) (UniProt P15428). The test is described as follows: qHTS Assay for Inhibitors of HPGD (15-Hydroxyprostaglandin Dehydrogenase). The following applies: purified HPGD, NADH fluorescence kinetic, PGE2 substrate; activity change, negative = inhibition: stronger effect = lower value. The procedure, abridged:
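20 nM HPGD preincubated 15 min at room temperature with compound in 50 mM Tris-HCl pH 8, 0.01% Tween 20. Started with 1 mM NAD+ and 30 uM prostaglandin E2; NADH fluorescence (360/450 nm) read 5 times over 30-s intervals, last minus first.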
`Cc1sc2ncnc(Sc3nc4ccccc4s3)c2c1C`: the activity change, negative = inhibition is -10.4% (inactive).
On the same count and under the same terms, the result for `COCCCNC(=S)NC(=O)c1ccc([N+](=O)[O-])cc1` reads -5.32% (inactive); that for `Cc1cc(C(=O)OCC(=O)Nc2nnc(C(C)C)s2)c2ccccc2n1`, -10.9% (inactive); that for `CCOC(=O)CNC(=O)CSc1nc2cccnc2n1CC`, -17.6% (inactive).
On to `COc1cc(CC(=O)NCc2cccs2)cc(OC)c1OC`, for which the activity change, negative = inhibition was -17% (inactive).
Turning to `C=CCNC(=O)CSc1nc2sc(C)c(C)c2c(=O)[nH]1`, the Potency was 14.1 µM (active).
`S=C(NCC1COc2ccccc2O1)Nc1ccc(Br)cc1` (stereo not given): the activity change, negative = inhibition was -26.7% (inactive).
On to `CCn1ncc(CNC(=O)C2(C)CC2(Br)Br)c1C` (stereo not given), for which the Potency was 14.1 µM (active).
With `Cc1cc(C)cc(OCC(=O)NNC(=O)CCN2C(=O)c3ccccc3C2=O)c1`, the activity change, negative = inhibition was -12.4% (inactive).
Still for that read-out and setting: the result for `O=C(CN1C(=O)/C(=C\c2ccccc2F)SC1=S)Nc1nc2ccccc2s1` reads -21.2% (inactive).
As to `Nc1nc(SCC(=O)NN(c2ccccc2)c2ccccc2)n[nH]1`, the activity change, negative = inhibition is -3.02% (inactive).
As for `CCN1C(=O)/C(=C2/Sc3ccccc3N2CCCS(=O)(=O)O)SC1=S`, the Potency is 20 µM (active).
In the case of `c1ccc2[nH]c(-c3nc4ccccc4[nH]3)nc2c1`, the activity change, negative = inhibition is -25.9% (inactive).
For `O=C1N(c2ccc(Cl)cc2)C(c2ccc(Cl)cc2)N2CCCN12` (stereo not given), the activity change, negative = inhibition is 4.12% (inactive).
Still for that read-out and setting: the result for `Cn1cnc(C(F)(F)F)c1-c1ccc([N+](=O)[O-])cc1` reads -0.963% (inactive).
As to `C=CCSC1=C(C#N)C(c2cc(Br)c(O)c(OC)c2)CC(=O)N1` (stereo not given), the Potency was 17.8 µM (active).
As for `Cc1ccccc1NC(=S)Nc1cccc([N+](=O)[O-])c1`, the activity change, negative = inhibition is -3.09% (inactive).
On to `CC(C)Oc1ccc(CCc2n[nH]c(=S)n2Cc2ccccc2)cc1`, for which the Potency is 10 µM (active).
For `COc1ccc(NS(=O)(=O)c2ccc(NC(C)=O)cc2)cc1OC`, the activity change, negative = inhibition is -1.98% (inactive).
With `O=C(Nc1cc(=O)[nH]c2ncnn12)c1ccccc1Cl`, the Potency is 22.4 µM (active).
Take `CC(C)c1ccc(/C=C/C(=O)NNC(=O)c2cccnc2)cc1`: the activity change, negative = inhibition is -6.71% (inactive).
The same measure, in the same setting: next, `O=C(O)C[C@@H]1NC(=O)[C@H](Cc2ccccc2)NC1=O`: -8.82% (inactive).
The same measure, in the same setting: next, `COc1ccc2c(c1)CCc1c(C(=O)Nc3c(C)n(C)n(-c4ccccc4)c3=O)noc1-2`: -26.2% (inactive).
For `COc1ccc(OCc2cccc(C(=O)N3CCCC3)c2)cc1`, the activity change, negative = inhibition is -28.1% (inactive).
As for `Nc1nnc(SCC(=O)Nc2ccc3nc(SCC(=O)Nc4ccccc4)sc3c2)s1`, the Potency is 4.47 µM (active).
Consider `CCN1C(=O)/C(=C\N2CCN(c3ccccc3)CC2)SC1=S`, for which the activity change, negative = inhibition was -18.6% (inactive).
On the same count and under the same terms, next, `S=C(NCCCc1cnc[nH]1)NCCCN(Cc1ccc(Cl)c(Cl)c1)c1ccc(Br)cn1`: -8.19% (inactive).
Take `C=CCNC(=O)c1csc(-c2ccccc2)n1`: the Potency is 15.8 µM (active).
Turning to `Cn1cccc1/C=N/NC(=O)c1ccc(OC(F)(F)C(F)F)cc1`, the activity change, negative = inhibition was -5.18% (inactive).
In the case of `O=C(c1ccc(CSc2ccccc2)cc1)N1CCCCCC1`, the Potency was 0.316 µM (active).
On to `Cc1cc(F)ccc1S(=O)(=O)N1CCCOC1CNC(=O)C(=O)NCCC1=CCCCC1` (stereo not given), for which the activity change, negative = inhibition was -6.01% (inactive).
With `Cc1ccccc1-n1c(C)cc(/C=N/NC(=O)c2ccc(CN3CCOCC3)cc2)c1C`, the activity change, negative = inhibition is -16.5% (inactive).
The same measure, in the same setting: the result for `Cc1sc2nc(CC(N)=O)[nH]c(=O)c2c1-c1ccccc1` reads 1.92% (inactive).
For `CN(c1ccc(C(=O)NCc2ccccn2)cc1)S(C)(=O)=O`, the activity change, negative = inhibition was -25.1% (inactive).
Turning to `COc1ccc(C(=O)Nc2nc(-c3ccc(OC)cc3)c(-c3ccc([N+](=O)[O-])cc3)s2)cc1`, the activity change, negative = inhibition is -12.2% (inactive).
On the same count and under the same terms, next, `O=C(N/N=C/c1ccc2c(c1)OCO2)c1ccc(Cn2cc([N+](=O)[O-])cn2)o1`: -8.13% (inactive).
Still for that read-out and setting: the result for `CCOC(=O)C1=C(C)NC(=S)NC1c1cccs1` (stereo not given) reads -5.68% (inactive).
As for `S=c1[nH]nc(SCc2ccccc2Cl)c2[nH]cnc12`, the Potency is 1.26 µM (active).
For `Cc1nnnn1/C(=C\c1ccccc1)C(=O)OCC(=O)N1CC2(C)CC1CC(C)(C)C2` (stereo not given), the activity change, negative = inhibition was -7.09% (inactive).
On to `Cc1ccc(-n2c(N)c(C(=O)N3CCOCC3)sc2=S)c(C)c1`, for which the Potency is 7.94 µM (active).
On to `Cc1ccc(SCC(=O)Nc2ncc(C)s2)cc1`, for which the activity change, negative = inhibition is -20.4% (inactive).
In the case of `CCCC(NC(=O)c1ccco1)c1nc2ccccc2[nH]1` (stereo not given), the activity change, negative = inhibition was -3.61% (inactive).
With `O=C(CN1C2=NCCN2c2ccccc21)c1cccs1`, the activity change, negative = inhibition is -3.36% (inactive).
On the same count and under the same terms, next, `Cc1ccc(Cn2nnc3c(=O)n(CC(=O)N4CCCCC4)cnc32)cc1`: -22% (inactive).
Same read-out and setting: the result for `Cc1c(Br)c([N+](=O)[O-])nn1CC(=O)Nc1sc2c(c1C(=O)OC(C)C)CCC(C)C2` (stereo not given) reads -1.95% (inactive); that for `N/C(=N\OC(=O)CC1CCCCC1)c1ccccc1`, -21.9% (inactive).
As to `Cc1cc(F)ccc1S(=O)(=O)Nc1ncnc2scc(-c3ccc(F)cc3)c12`, the activity change, negative = inhibition was -6.93% (inactive).
Same read-out and setting: the result for `Cc1cc(C(=O)NNC(=S)Nc2ccccc2C)cs1` reads -17.5% (inactive); that for `COc1ccc(CC(=O)Nc2ccc(C(=O)NC(C)(C)C)cc2)cc1`, -10.9% (inactive).
For `CCCc1cc(-c2n[nH]c(=S)n2CC)c2ccccc2n1`, the activity change, negative = inhibition is -28.5% (inactive).
